A short description of this assay: inducers of human heat shock response, cell-based, HSE luciferase (AID 1611). The following applies: human cells, HSE-luciferase heat shock reporter; stronger effect = higher value.
Take `CC(=O)Oc1ccc2c(c1)CCC1C2CC[C@@]2(C)C1CC[C@@H]2OC(C)=O` (some centres undefined): the fold change amounted to 1.07.

On to `COCCc1ccc(OCC(O)CNC(C)C)cc1` (centres undefined), for which the fold change was found to be 0.6.

As to `Oc1ccc(Cl)c2cccnc12`, the fold change was determined as 1.15.

Regarding `CCN1CCN(C(=O)NC(C(=O)NC2C(=O)N3C(C(=O)O)=C(CSc4nnnn4C)CSC23)c2ccc(O)cc2)C(=O)C1=O` (centres undefined), the fold change was determined as 0.74.

Turning to `CC1CCC(NC(=O)N(CCCl)N=O)CC1` (centres undefined), the fold change came to 0.95.

On to `CCn1cc(C(=O)O)c(=O)c2ccc(C)nc21`, for which the fold change was determined as 0.98.

On to `Cc1ccc(C)c(OCCCC(C)(C)C(=O)O)c1`, for which the fold change came to 0.57.

Take `Cc1ccc(S(=O)(=O)NC(=O)NN2CCCCCC2)cc1`: the fold change worked out at 0.73.

On to `CC12CC3CC(C)(C1)CC(N)(C3)C2`, for which the fold change was 0.96.

On to `O=C(O)CCCCC1SCC2NC(=O)NC21` (centres undefined), for which the fold change worked out at 2.49.

With `Oc1c(I)cc(I)c2cccnc12`, the fold change stood at 1.19.

Take `CN1CCC(=C2c3ccccc3CC(=O)c3sccc32)CC1`: the fold change was found to be 1.41.

On to `CCN(CC)CCOC(=O)c1ccc(N)cc1`, for which the fold change is 0.94.

Consider `O=c1ccn([C@@H]2O[C@H](COP(=O)(O)OP(=O)(O)OP(=O)(O)O)[C@@H](O)[C@H]2O)c(=O)[nH]1`, for which the fold change is 1.15.

Consider `C[N+]1(C)C2CC[C@H]1CC(OC(=O)C(O)c1ccccc1)C2` (some centres undefined), for which the fold change was found to be 1.16.

As to `Nc1c(Br)cc(Br)cc1CNC1CCC(O)CC1` (centres undefined), the fold change came to 1.19.

`Cn1c(=O)c2c(ncn2CCO)n(C)c1=O`: the fold change was determined as 0.58.

Turning to `CCCCCC(=O)O[C@]1(C(C)=O)CCC2C3CCC4=CC(=O)CC[C@]4(C)C3CC[C@@]21C` (some centres undefined), the fold change is 1.47.

Turning to `O=C1c2ccccc2C(=O)C1c1ccccc1`, the fold change is 331.

In the case of `CN[C@@H]1[C@H](OC2[C@H](O[C@H]3[C@H](O)[C@@H](O)[C@H](N=C(N)N)[C@@H](O)[C@@H]3N=C(N)N)O[C@@H](C)[C@]2(O)C=O)O[C@@H](CO)[C@H](O)[C@H]1O` (some centres undefined), the fold change stood at 1.17.

As to `NC(N)=O`, the fold change turned out to be 1.06.

Take `CC[C@H]1OC(=O)[C@H](C)[C@@H](O[C@H]2C[C@@](C)(OC)[C@@H](O)[C@H](C)O2)[C@H](C)[C@@H](O[C@@H]2O[C@H](C)C[C@H](N(C)C)[C@H]2O)[C@](C)(O)C[C@@H](C)C(=O)[C@H](C)[C@@H](O)[C@]1(C)O`: the fold change stood at 0.93.

Turning to `O=C(O)c1cccnc1Nc1cccc(C(F)(F)F)c1`, the fold change was 1.08.

Take `CC(C)(C)NC[C@@H](O)COc1nsnc1N1CCOCC1`: the fold change stood at 0.87.

For `O=c1c(O)cc2c(O)oc3c(=O)c(O)cc4c3c2c1CC=4O`, the fold change amounted to 1.46.

As to `C#CCN(C)Cc1ccccc1`, the fold change came to 1.01.

On to `CCCCCCOc1ccccc1C(N)=O`, for which the fold change was determined as 0.59.

For the molecule `Nc1nc2c(ncn2COCCO)c(=O)[nH]1`, the fold change is 1.01.

Regarding `Nc1ccc(S(=O)(=O)Nc2ccnn2-c2ccccc2)cc1`, the fold change stood at 0.94.

With `COC1=C2C[C@@H](C)C[C@H](OC)[C@H](O)[C@@H](C)/C=C(\C)[C@@H](OC(N)=O)[C@H](OC)/C=C\C=C(/C)C(=O)NC(=CC1=O)C2=O`, the fold change was 1.05.

As for `CN(C)C(=O)Oc1ccc[n+](C)c1`, the fold change was 1.31.

Turning to `Cc1ccc(C(=O)c2ccc(CC(=O)O)n2C)cc1`, the fold change is 279.

For `CC(Cc1ccc(O)c(O)c1)(NN)C(=O)O` (centres undefined), the fold change is 1.02.

As to `C[N+](C)(C)CCO`, the fold change was 0.93.

Turning to `CN1CCC[C@@H]1CCO[C@](C)(c1ccccc1)c1ccc(Cl)cc1`, the fold change is 0.87.

As for `COc1ccc(C(=O)c2ccccc2)c(O)c1`, the fold change is 0.92.

In the case of `CC/C(=C(\c1ccccc1)c1ccc(OCCN(C)C)cc1)c1ccccc1`, the fold change was found to be 0.77.

In the case of `CC[C@]12CCCN3CCc4c(n(c5ccccc45)[C@](O)(C(=O)OC)C1)[C@@H]32`, the fold change came to 1.14.

Turning to `CCN(CC)CCNC(=O)c1cc(Br)c(N)cc1OC`, the fold change came to 1.36.
